Values joined by “and” are separate entries in the source; they are usually repeats but may differ in a detail not shown here. Equal entries are not always repeated. Records with an inconclusive call do not appear. Some compounds were tested as several samples or in several runs, with calls that do not always agree. Active and inactive are the calls of the source. Unless noted, calls follow the shape of the dose curve; as a rule, active = well fitted curve in the direction sought with a large enough effect; inconclusive = small, poorly fitted or top-dose-only effect, or another doubt; inactive = no such curve, though single readings can be large; an effect the other way counts as inactive or inconclusive.
How the values were obtained:
[1] = biological target: Cytochrome P450 1A2 (Homo sapiens) (UniProt P05177); test: p450-cyp1a2 (AID 410; calls by dose curve; also: potency is read from the fitted curve at half-maximal effect;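 as to activity change, negative = inhibition: -100% = full effect of reference inhibitor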)
Chain of Cytochrome P450 1A2 (Homo sapiens) (P05177 whole entry, looked up): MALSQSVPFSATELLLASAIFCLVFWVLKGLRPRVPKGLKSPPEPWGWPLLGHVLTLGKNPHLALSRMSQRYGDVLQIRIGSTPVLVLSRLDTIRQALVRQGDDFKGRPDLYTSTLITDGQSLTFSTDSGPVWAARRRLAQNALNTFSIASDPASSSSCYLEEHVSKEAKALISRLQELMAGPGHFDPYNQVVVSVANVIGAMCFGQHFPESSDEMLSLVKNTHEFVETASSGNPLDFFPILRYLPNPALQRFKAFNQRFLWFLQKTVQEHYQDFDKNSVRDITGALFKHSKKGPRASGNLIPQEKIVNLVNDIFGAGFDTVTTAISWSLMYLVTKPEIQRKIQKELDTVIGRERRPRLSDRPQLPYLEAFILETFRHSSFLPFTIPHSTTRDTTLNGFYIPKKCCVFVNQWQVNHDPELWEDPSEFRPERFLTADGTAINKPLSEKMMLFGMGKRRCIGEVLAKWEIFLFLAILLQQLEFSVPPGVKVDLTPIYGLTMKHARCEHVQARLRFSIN
How it was run: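 Luminescent readout of luciferin formed from Luciferin-ME by human CYP1A2; data normalized against complete inhibition by 57 uM furafylline. Enzyme 20nM, substrate 100uM at Km, 100mM KPO4 buffer, 60 min reaction at room temperature.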

[2] = NFAT Signaling Pathway (AID 444; active = well fitted curve in either direction with a large enough effect, not every such curve was filed as active;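 also: carbachol stimulus at about its EC50 of 1 µM final; % is scaled to controls: 0 for no effect and ±100 for the full control effect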); details: Jurkat NFAT-bla M1, carbachol, beta-lactamase ratio, 5 h; at 17.2 µM (top of the series) unless noted
How it was run: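 Jurkat cells with NFAT-driven β-lactamase reporter and co-expressed M1 receptor, stimulated with carbachol (final 1 uM, ~EC50), compound titration, 5 h at 37 °C. CCF4 loaded 1 h at RT; 460/530 nm ratio gave %activity and AC50.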

[3] = biological target: Glucocorticoid receptor (Homo sapiens) (UniProt P04150); test: GR-GFP Redistribution (AID 450;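 active = compounds whose dose series gives a full or clear partial fitted curve of increased nuclear translocation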; also: potency is read from the fitted curve at half-maximal effect)
Chain of Glucocorticoid receptor (Homo sapiens) (P04150 whole entry, looked up, the tested form may be a part): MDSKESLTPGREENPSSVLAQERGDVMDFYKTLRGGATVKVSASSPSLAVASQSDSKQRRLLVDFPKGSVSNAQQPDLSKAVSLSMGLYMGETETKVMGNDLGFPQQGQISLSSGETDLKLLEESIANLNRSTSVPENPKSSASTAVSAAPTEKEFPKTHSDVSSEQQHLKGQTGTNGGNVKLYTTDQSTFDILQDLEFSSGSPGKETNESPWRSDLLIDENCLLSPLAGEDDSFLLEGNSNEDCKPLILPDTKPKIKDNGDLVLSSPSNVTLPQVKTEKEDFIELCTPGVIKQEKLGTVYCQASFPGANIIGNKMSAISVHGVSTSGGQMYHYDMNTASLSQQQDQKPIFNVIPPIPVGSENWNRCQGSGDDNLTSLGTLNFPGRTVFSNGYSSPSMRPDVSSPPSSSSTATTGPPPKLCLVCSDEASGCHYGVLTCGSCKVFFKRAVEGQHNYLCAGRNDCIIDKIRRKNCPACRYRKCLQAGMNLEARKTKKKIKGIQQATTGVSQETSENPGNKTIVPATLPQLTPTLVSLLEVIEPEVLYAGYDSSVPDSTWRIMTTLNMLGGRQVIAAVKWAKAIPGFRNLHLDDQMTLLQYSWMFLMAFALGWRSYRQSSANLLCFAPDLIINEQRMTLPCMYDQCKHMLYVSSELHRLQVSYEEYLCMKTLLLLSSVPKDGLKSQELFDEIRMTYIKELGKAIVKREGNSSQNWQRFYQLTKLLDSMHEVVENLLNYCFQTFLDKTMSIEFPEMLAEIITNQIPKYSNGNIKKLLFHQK

[4] = biological target: Glucocorticoid receptor (Homo sapiens) (UniProt P04150); test: GR-EFC Redistribution (AID 451; calls by dose curve; also: potency is read from the fitted curve at half-maximal effect); details: CHO-K1 GR-EFC translocation, beta-gal luminescence, 2 h
How it was run: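 CHO-K1 cells expressing nuclear EA and GR-ED fragments of b-gal; compounds titrated up to 46 uM final, 2 h at 37 C. GR nuclear translocation read as complemented b-gal luminescence after 1 h RT detection.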

[5] = biological target: Mitogen-activated protein kinase 10 (Mus musculus) (UniProt Q61831); test: JNK3 AlphaScreen Assay (AID 530; active = well fitted curve in either direction with a large enough effect, not every such curve was filed as active;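 also: kinase came from lysate of stimulated human HepG2 cells; signal reports phosphorylation of biotinylated GST-cJun 1-79 at Ser73 with 10 µM ATP; % is scaled to controls: 0 for no effect and ±100 for the full control effect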)
How it was run: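 Pre-activated (IL-1β/TNFα) JNK3 in HepG2 lysates phosphorylates biotin-GST-cJun(1-79), 10 uM ATP; anti-phospho-cJun(Ser73) AlphaScreen read at room temperature, pH 7.6 Tris buffer. Compounds pre-incubated 15 min as titrations.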

[6] = biological target: 3',5'-cyclic-AMP phosphodiesterase 4B (Homo sapiens) (UniProt Q07343); test: qHTS Assay for Inhibitors of PDE-IV (AID 607; active = well fitted activation curve with a large enough effect in the main read-out, with a control signal flat, not every such curve was filed as active; also: % of control where 0% means no effect)
Chain of 3',5'-cyclic-AMP phosphodiesterase 4B (Homo sapiens) (Q07343 whole entry, looked up): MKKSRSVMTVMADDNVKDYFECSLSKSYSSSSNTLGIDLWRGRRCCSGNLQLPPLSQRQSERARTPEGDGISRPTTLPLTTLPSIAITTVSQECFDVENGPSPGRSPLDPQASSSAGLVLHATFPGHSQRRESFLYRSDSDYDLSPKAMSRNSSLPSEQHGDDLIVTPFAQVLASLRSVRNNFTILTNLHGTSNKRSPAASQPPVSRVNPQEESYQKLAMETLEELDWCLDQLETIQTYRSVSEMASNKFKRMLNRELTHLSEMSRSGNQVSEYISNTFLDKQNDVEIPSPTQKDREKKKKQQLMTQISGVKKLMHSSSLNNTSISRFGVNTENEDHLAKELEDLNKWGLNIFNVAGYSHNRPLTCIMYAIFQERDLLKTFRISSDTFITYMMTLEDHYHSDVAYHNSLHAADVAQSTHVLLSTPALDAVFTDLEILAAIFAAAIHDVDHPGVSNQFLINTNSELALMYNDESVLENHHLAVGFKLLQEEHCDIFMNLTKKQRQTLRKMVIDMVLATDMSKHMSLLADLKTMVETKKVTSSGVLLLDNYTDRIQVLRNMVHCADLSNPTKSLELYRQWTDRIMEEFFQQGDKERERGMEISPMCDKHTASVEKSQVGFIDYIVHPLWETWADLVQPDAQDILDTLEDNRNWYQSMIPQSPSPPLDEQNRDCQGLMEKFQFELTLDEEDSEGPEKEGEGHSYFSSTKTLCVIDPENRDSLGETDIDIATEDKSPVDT
How it was run: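 HEK293 ACTOne cells with CNG channel (1000/well), endogenous PDE4; membrane potential dye, compounds up to 22.9 uM final. Fluorescence Ex 535/Em 590; RO 20-1724 (100 uM final) as reference.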

[7] = biological target: Guanine nucleotide-binding protein G(i) subunit alpha-1 (Homo sapiens) (UniProt P63096); test: qHTS Assay for Inhibitors of RGS12 GoLoco Motif Activity (Green Fluorophore) (AID 879);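 also: 0% = labeled peptide with Gαi1 and full inhibition = labeled peptide alone without protein; negative values mean loss of peptide binding seen as reduced polarization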
How it was run: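 Fluorescence polarization assay: 50 nM Gαi1 with 10 nM FITC-labeled RGS12 GoLoco peptide in 10 mM Tris pH 7.5, 150 mM NaCl, 0.1 mM GDP, 0.05% NP40, 10 min at room temperature with compound.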

[8] = biological target: Cytochrome P450 3A4 (Homo sapiens) (UniProt P08684); test: qHTS Assay for Activators of Cytochrome P450 3A4 (AID 885); also: nearly all actives have a fitted effect of over 65% in size
Chain of Cytochrome P450 3A4 (Homo sapiens) (P08684 whole entry, looked up): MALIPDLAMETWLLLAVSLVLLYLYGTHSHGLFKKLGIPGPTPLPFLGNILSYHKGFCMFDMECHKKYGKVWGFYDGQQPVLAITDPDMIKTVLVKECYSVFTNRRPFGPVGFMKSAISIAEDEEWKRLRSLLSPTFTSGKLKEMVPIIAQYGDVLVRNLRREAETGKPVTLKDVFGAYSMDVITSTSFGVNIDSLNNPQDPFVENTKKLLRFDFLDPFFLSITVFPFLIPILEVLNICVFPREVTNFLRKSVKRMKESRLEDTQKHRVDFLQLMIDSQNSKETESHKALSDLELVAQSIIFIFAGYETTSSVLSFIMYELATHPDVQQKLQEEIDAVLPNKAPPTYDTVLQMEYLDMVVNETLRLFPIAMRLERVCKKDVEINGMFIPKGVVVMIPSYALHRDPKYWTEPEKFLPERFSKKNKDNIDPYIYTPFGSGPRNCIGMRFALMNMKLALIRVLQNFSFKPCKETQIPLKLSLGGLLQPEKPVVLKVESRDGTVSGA
How it was run: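 Human CYP3A4 (20 nM) with Luciferin-PPXE at 25 uM (its KM) in 200 mM KPO4; 10 min compound preincubation, then NADPH regeneration and 60 min reaction at RT. Luciferin read by luminescence; normalized to 57 uM ketoconazole full inhibition.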

[9] = biological target: Cytochrome P450 2D6 (Homo sapiens) (UniProt P10635); test: qHTS Assay for Inhibitors and Substrates of Cytochrome P450 2D6 (AID 891);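 also: luciferin methyl ether substrate demethylated by CYP2D6 with NADPH regeneration; % is scaled to controls: 0 for no effect and ±100 for the full control effect; nearly all actives have a fitted effect of over 60% in size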
Chain of Cytochrome P450 2D6 (Homo sapiens) (P10635 whole entry, looked up): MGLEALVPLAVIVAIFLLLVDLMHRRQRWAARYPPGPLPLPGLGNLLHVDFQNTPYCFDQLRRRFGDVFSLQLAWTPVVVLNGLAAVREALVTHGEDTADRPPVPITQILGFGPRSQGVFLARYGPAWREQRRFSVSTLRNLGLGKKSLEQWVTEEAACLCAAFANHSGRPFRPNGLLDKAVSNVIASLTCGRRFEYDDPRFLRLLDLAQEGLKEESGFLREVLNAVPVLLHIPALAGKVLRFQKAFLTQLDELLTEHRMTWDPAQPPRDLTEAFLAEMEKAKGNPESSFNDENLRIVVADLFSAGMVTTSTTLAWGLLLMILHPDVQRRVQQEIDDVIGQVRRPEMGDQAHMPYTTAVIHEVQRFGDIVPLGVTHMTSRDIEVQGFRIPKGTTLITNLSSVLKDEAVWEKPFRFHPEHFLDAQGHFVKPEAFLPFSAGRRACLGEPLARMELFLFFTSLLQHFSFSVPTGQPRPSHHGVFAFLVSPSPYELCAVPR
How it was run: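 Human CYP2D6 (5 nM) with 30 uM Luciferin-ME EGE (at Km) in 100 mM KPO4, compound preincubated 10 min, then NADPH regeneration system for 60 min at room temperature. Luciferin read by luminescence; normalized to 1.43 uM quinidine.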

[10] = qHTS Assay for Identification of Small Molecule Antagonists for Thrombopoietin (TPO) Signaling Pathway (AID 918); details: TPO-dependent cell signaling reporter, antagonist mode; also: potency is read from the fitted curve at half-maximal effect; nearly all actives have a fitted effect of over 60% in size
How it was run: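 Ba/F3 (murine, hTPO-R, GPIIb-luc reporter); overnight IL-3 withdrawal; cpd + TPO 26 pM final (EC50); 24 h 37 C/5% CO2; Steadylite luminescence after 10 min RT.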

[11] = biological target: Pyruvate kinase (Leishmania mexicana) (UniProt Q27686); test: qHTS Validation Assay for Inhibitors of Leishmania Mexicana Pyruvate Kinase (AID 945);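 also: 0% = DMSO only neutral control wells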
How it was run: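 Compounds are tested as eight-point concentration series. Reactions contain 0.2 nM LmPYK E451W, 0.5 mM PEP, 0.1 mM ADP, 7 mM MgCl2 and 50 mM KCl at pH 7.2, run 1 h at room temperature, then read by PKLight luminescence.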

[12] = biological target: Pyruvate kinase PKM (Homo sapiens) (UniProt P14618); test: qHTS Assay for Activators of Human Muscle Pyruvate Kinase (AID 954; active = well fitted curve in the direction sought with a large enough effect, not every such curve was filed as active;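 also: 0% = uninhibited enzyme and -100% = no enzyme or full thiadiazolimine inhibition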)
Chain of Pyruvate kinase PKM (Homo sapiens) (P14618 whole entry, looked up): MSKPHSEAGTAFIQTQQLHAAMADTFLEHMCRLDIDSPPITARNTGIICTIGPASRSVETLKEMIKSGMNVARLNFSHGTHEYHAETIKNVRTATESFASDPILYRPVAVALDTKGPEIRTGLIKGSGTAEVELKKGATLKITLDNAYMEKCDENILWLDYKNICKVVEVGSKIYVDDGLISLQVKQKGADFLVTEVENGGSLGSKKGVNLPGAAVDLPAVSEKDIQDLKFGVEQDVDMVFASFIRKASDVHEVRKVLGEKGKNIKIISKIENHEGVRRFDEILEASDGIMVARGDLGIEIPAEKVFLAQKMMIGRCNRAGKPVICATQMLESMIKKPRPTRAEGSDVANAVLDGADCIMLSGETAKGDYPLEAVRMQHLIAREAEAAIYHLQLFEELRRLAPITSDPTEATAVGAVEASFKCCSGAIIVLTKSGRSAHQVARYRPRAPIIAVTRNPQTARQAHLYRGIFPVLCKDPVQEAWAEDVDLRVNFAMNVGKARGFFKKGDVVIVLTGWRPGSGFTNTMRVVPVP
How it was run: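 Purified human PKM2 (0.1 nM) with 0.5 mM PEP (Km) and 0.1 mM ADP in 50 mM imidazole pH 7.2, KCl, MgCl2, 1 h at room temperature; ATP formed read by coupled luciferase luminescence. Normalized to no-enzyme/110 uM thiadiazolimine inhibition; 0.3 nM enzyme column for activation.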

[13] = biological target: Alpha-galactosidase A (Homo sapiens) (UniProt P06280); test: Counterscreen for Glucocerebrosidase Inhibitors: qHTS Assay for Human alpha-Galactosidase at pH 4.5 (AID 992); also: 0% is about no effect
Chain of Alpha-galactosidase A (Homo sapiens) (P06280 whole entry, looked up): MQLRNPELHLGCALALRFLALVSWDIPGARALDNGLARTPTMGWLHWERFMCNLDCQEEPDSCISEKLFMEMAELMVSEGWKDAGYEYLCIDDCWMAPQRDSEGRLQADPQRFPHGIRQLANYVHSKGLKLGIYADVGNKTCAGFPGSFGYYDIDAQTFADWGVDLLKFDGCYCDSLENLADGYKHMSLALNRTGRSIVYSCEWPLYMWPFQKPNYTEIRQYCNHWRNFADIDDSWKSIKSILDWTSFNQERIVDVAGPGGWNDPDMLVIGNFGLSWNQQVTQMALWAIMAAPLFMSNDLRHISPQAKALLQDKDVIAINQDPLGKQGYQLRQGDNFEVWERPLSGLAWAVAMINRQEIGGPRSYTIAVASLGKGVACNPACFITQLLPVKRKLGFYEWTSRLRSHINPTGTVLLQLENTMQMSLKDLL
How it was run: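 Human enzyme (2 nM) with 80 uM 4-methylumbelliferyl alpha-D-galactopyranoside in 50 mM citric acid, 0.005% Tween-20, pH 4.5, 20 min at room temperature. Compounds 0.7 nM–77 uM; fluorescence Ex 365/Em 440 after pH 10 stop; AC50 from Hill fits.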

[14] = biological target: ATP-dependent 6-phosphofructokinase (Trypanosoma brucei brucei) (UniProt O15648); test: qHTS Assay to Find Inhibitors of T. brucei phosphofructokinase: hit validation (AID 492961);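 also: luminescence reports ADP formed as PFK phosphorylates fructose-6-phosphate with ATP; % is scaled to controls: 0 for no effect and ±100 for the full control effect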
Chain of ATP-dependent 6-phosphofructokinase (Trypanosoma brucei brucei) (O15648 whole entry, looked up): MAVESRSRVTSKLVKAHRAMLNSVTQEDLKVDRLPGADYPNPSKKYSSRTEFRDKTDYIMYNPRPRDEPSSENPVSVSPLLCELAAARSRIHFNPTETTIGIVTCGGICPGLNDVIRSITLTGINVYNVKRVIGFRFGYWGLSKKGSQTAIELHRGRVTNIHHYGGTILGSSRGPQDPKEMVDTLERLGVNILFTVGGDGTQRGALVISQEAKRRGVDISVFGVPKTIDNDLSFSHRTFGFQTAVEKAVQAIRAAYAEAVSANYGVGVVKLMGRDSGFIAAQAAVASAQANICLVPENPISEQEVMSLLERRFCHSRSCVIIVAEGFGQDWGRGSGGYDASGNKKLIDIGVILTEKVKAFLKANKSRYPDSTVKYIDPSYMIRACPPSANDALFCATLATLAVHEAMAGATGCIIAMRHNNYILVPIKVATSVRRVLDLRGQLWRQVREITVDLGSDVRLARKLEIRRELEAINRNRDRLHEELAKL
How it was run: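 Compounds titrated; %activity normalized to 0x and 1x enzyme controls, curve-fitted. Readout: ADP-Glo luminescence after 45 min room-temperature reaction of 1.25 nM PFK, 0.1 mM ATP, 0.5 mM F6P, pH 8.0.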

[15] = biological target: Ubiquitin carboxyl-terminal hydrolase 1 (Homo sapiens) (UniProt O94782); test: Inhibitors of USP1/UAF1: Pilot qHTS (AID 504865);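 also: rhodamine fluorescence freed from ubiquitin-rhodamine substrate followed over time; top concentration of the series differs between compounds; % is scaled to controls: 0 for no effect and ±100 for the full control effect; nearly all actives have a fitted effect of over 35% in size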
How it was run: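 USP1/UAF1 complex (1nM) preincubated with compound 15 min at room temperature, then Ub-Rho substrate (150nM final) added. Fluorescence read kinetically at 480/540 nm, 6 reads every 60 seconds. Buffer: 50mM HEPES pH 7.8, 0.5mM EDTA, 0.1 mg/ml BSA, 1mM TCEP, 0.01% Tween-20.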

[16] = biological target: Luciferin 4-monooxygenase (Photinus pyralis) (UniProt P08659); test: Biochemical firefly luciferase enzyme assay for NPC (AID 624030);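 also: purified P. pyralis luciferase at 10 nM with luciferin and ATP substrate; 0% = DMSO and -100% = full luciferase inhibition by PTC124 control; nearly all actives have a fitted effect of over 70% in size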
Chain of Luciferin 4-monooxygenase (Photinus pyralis) (P08659 whole entry, looked up): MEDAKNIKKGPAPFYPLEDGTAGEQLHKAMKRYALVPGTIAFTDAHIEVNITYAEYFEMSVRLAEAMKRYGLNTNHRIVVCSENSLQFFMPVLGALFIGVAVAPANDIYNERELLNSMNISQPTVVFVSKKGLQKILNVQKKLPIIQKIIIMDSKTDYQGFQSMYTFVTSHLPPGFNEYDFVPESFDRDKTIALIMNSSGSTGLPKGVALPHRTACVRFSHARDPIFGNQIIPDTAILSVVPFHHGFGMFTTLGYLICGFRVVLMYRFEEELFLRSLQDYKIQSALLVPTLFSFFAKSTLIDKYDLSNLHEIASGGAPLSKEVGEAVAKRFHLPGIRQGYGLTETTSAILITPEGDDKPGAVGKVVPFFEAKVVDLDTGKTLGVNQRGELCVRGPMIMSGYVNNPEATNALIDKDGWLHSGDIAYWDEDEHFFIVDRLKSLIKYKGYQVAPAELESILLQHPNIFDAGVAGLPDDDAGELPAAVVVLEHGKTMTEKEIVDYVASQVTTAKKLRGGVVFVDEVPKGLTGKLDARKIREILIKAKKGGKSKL
How it was run: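 Purified P. pyralis luciferase at 10 nM in 50 mM Tris Acetate (final), luminescence read within 5 minutes of enzyme addition to compounds. Activity normalised to PTC124 versus DMSO; concentration-response curves classed by r2, magnitude and activity.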

[17] = S16 Schwann cell PMP22 intronic element firefly luciferase assay (AID 624032); also: potency is read from the fitted curve at half-maximal effect; nearly all actives have a fitted effect of over 30% in size
How it was run: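 Rat S16 Schwann cells stably carrying firefly luciferase driven by a PMP22 intronic element, in 10% FBS, treated 24 h at 37 C. ONE-Glo luminescence normalized to PTC124 control and DMSO (0%); curves classed by r2, magnitude and activity.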

[18] = qHTS profiling for inhibitors of Plasmodium falciparum proliferation (AID 504749); also: nearly all actives have a fitted effect of over 60% in size; also: potency is read from the fitted curve at half-maximal effect;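 as to activity, negative = inhibition: 0% = DMSO vehicle and full inhibition = artemisinin control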; details: P. falciparum in erythrocytes, SYBR Green DNA, 72 h; at 28.7 µM (top of the series); parasite line B
How it was run: (§1)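 P. falciparum-infected erythrocytes (0.3% parasitemia, 2.5% hematocrit) incubated with compound 72 h at 37 C, 5% CO2. Parasite DNA detected by SYBR Green after lysis, overnight at room temperature; normalised to 0.29 uM artemisinin and DMSO.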

[19] = tested on: AS120; test: as above; details: P. falciparum in erythrocytes, SYBR Green DNA, 72 h; series mostly up to 28.7 µM
How it was run: as §1

[20] = tested on: ATS95; test: as above; details: P. falciparum in erythrocytes, SYBR Green DNA, 72 h; series mostly up to 28.7 µM
How it was run: as §1

[21] = tested on: CP185; test: as above; details: P. falciparum in erythrocytes, SYBR Green DNA, 72 h; series mostly up to 28.7 µM
How it was run: as §1

[22] = tested on: CP192; test: as above; details: P. falciparum in erythrocytes, SYBR Green DNA, 72 h; series mostly up to 28.7 µM
How it was run: as §1

[23] = tested on: CP201; test: as above; details: P. falciparum in erythrocytes, SYBR Green DNA, 72 h; series mostly up to 28.7 µM
How it was run: as §1

[24] = tested on: CP203; test: as above; details: P. falciparum in erythrocytes, SYBR Green DNA, 72 h; series mostly up to 28.7 µM
How it was run: as §1

[25] = tested on: CP211; test: as above; details: P. falciparum in erythrocytes, SYBR Green DNA, 72 h; series mostly up to 28.7 µM
How it was run: as §1

[26] = tested on: CP238; test: as above; details: P. falciparum in erythrocytes, SYBR Green DNA, 72 h; series mostly up to 28.7 µM
How it was run: as §1

[27] = tested on: CP247; test: as above; details: P. falciparum in erythrocytes, SYBR Green DNA, 72 h; series mostly up to 28.7 µM
How it was run: as §1

C=C1C(=O)O[C@@H]2[C@@H]1CC/C(C)=C\CC[C@@]1(C)O[C@H]21
active: activity change, negative = inhibition [2] -121% | Potency [10] 10 µM | Potency [17] 32.2 µM | Potency [27] 5.01 µM
inactive: Potency [3] > 46 µM and > 20.6 µM | Potency [4] > 46 µM and > 20.6 µM | Potency [5] | Potency [6] | outcome [7] | Potency [8] | Potency [9] | Potency [11] | outcome [12] | outcome [13] | Potency [14] | Potency [15] | Potency [16] | activity, negative = inhibition [18] -27.2% | Potency [19] | Potency [20] | Potency [21] | Potency [22] | Potency [23] | Potency [24] | Potency [25] | Potency [26]
inactive and 12.6 µM (active): Potency [1]
